Hit rate of the full screen: of about 3,600 compounds, about 900 (25%) were called active. The rule behind the calls is not given here. These entries were drawn from the full list. Where a call stands in place of a potency, no number is given. Potency and affinity values are given separately.

The assay deals with Protein Tat (Human immunodeficiency virus type 1 group M subtype B (isolate HXB2)) (UniProt P04608). The experiment in a line: HIV-1 Tat–TAR interaction blockers – biochemical, fluorescence polarization, FAM-labeled TAR RNA, counter-screen for Vif-APOBEC3G degradation inhibitor project, dose response (AID 1117361). The conditions noted are these: Tat-TAR RNA binding; series mostly up to 100 µM.
Consider `COC(=O)c1cc(=O)n(Cc2ccc3c(c2)OCO3)c(=Nc2ccc(F)c(Cl)c2)s1`, for which the result was inactive.

Turning to `COCCn1c(SCC(=O)Nc2ccccc2F)nc2c([nH]c3ccccc32)c1=O`, the molecule was called inactive.

On to `O=C(O)CN1C(=O)CSc2ccccc21`, for which the call was inactive.

Consider `COc1ccc(Nc2nc3ccccc3nc2-n2nc(C)cc2C)cc1`, for which the molecule was classed as inactive.

For `COc1ccc(NC2=NC(C)(CO)CS2)cc1` (configuration not stated), the molecule was classed as inactive.

On to `CCOC(=O)C(C(=O)OCC)C(CC(=O)C1CC1)c1ccccc1` (configuration not stated), for which the result was inactive.

On to `O=C(O)/C=C/C(=O)NNc1ncnc2ccccc12`, for which the outcome was inactive.

With `CCCCCCCCNc1ncnc2ccccc12`, the outcome was inactive.

On to `O=C(CSc1nnc(CNC(=O)c2ccccc2F)o1)c1ccccc1`, for which the outcome was inactive.

On to `CCc1ccccc1NC(=O)c1cc2ncc(Br)cn2n1`, for which the outcome was inactive.

`COc1ccc(Br)c(C(=O)NC(C)(C)CO)c1`: the molecule was classed as inactive.

Regarding `O=[N+]([O-])c1ccc2c([N+](=O)[O-])ccc3c2c1CC3`, the molecule was classed as inactive.

Turning to `CCC(=O)Nc1cccc(-c2nc3ccccc3c(=O)o2)c1`, the molecule was classed as inactive.

In the case of `O=C(O)CSCc1c(F)cccc1Cl`, the result was inactive.

On to `CC(C(=O)NCC1CCCCC1)N(C)Cc1ccc(Br)cc1` (configuration not stated), for which the molecule was called inactive.

Turning to `O=S(=O)(O)c1cccc2c(N=Nc3ccc(O)c4ncccc34)cccc12`, the call was inactive.

Turning to `O=C(c1ccccc1)c1ccc(OC(=O)N2CCOCC2)cc1`, the molecule was called inactive.

Take `O=C(Nc1cccc(S(=O)(=O)N2CCCCC2)c1)c1ccc2c(=O)n3c(nc2c1)CCCCC3`: the call was inactive.

For `O=C(c1ccc(-n2cnnn2)cc1)N1CCOCC1`, the outcome was inactive.

In the case of `CCC(CC)C(=O)Nc1cccc(C(=O)N2CCOCC2)c1`, the call was inactive.

Turning to `CC(C)CCNC(=O)c1ccc2c(SCC(=O)O)c3c(nc2c1)CCC3`, the result was inactive.

Turning to `CCOC(=O)C1CCN(C(=O)c2ccc3snnc3c2)CC1`, the outcome was inactive.

Take `CCOC(=O)N1CCN(C(=O)c2ccc(NC(=O)c3ccc(C)cc3)cc2)CC1`: the molecule was called inactive.

As for `O=C(NNC(=O)c1ccccc1-n1cccc1)c1ccc(Cl)c(Cl)c1`, the molecule was classed as inactive.

On to `CC(C)(C)NC(=O)c1cnn2c1NC(c1ccc(F)cc1)CC2C(F)(F)F` (configuration not stated), for which the outcome was inactive.

Consider `CN(C)C=NC(=O)/C(C#N)=C1\CCc2ccccc2N1`, for which the molecule was classed as inactive.

In the case of `Nn1c(SCC(=O)NCCc2ccc(F)cc2)nnc1C1CCCCC1`, the molecule was called inactive.

Consider `COc1ccccc1CNC(=O)CCS(=O)(=O)c1ccc2c(c1)CCCN2C(C)=O`, for which the molecule was called inactive.

For `CCOC(=O)Nc1ccc2c(CN3C(=O)NC4(CCCC4)C3=O)cc(=O)oc2c1`, the call was inactive.

`Cc1ccc(N(CN2C(=O)C3CC=CCC3C2=O)C(=O)c2ccco2)cc1Cl` (configuration not stated): the result was inactive.

`CCc1[nH]nc2c1C1(CCN(C(=O)OCc3ccccc3)CC1)C(C#N)=C(N)O2`: the molecule was called inactive.

Turning to `Cc1[nH]c2ccccc2c1Cc1nnc(SCc2ccccc2)o1`, the result was inactive.

In the case of `Cn1cc(CN2CCN(CCO)CC2)c(-c2ccc(Oc3ccccc3)cc2)n1`, the molecule was called inactive.

Regarding `O=c1ccccn1Cc1c(F)cccc1Cl`, the result was inactive.

For the molecule `CCc1c(O)nc(N2CCN(Cc3ccccc3)CC2)[nH]c1=O`, the outcome was inactive.

Consider `CCOC(=O)c1cnc(-c2ccccc2)nc1Oc1ccc(C)cc1`, for which the result was inactive.

On to `CCOc1ccccc1CNC(=O)Cn1c(=O)oc2ccccc21`, for which the outcome was inactive.

As to `CCOc1ccc(-n2c(C)nc(O)c2N=Nc2ccccc2)cc1`, the call was inactive.

In the case of `CCOc1ccc(C(=O)N2CCCN(C(=O)c3ccc(OCC)cc3)CC2)cc1`, the molecule was called inactive.

For the molecule `CCOC(=O)Cn1c(=O)n(CC(=O)OCC)c2ccccc21`, the molecule was classed as inactive.

Turning to `CCOc1ccccc1NC(=O)Cn1c(-c2ccc(Cl)cc2)noc1=O`, the call was inactive.

On to `Cc1sc(NC(=O)CN2CCOCC2)nc1-c1ccc2c(c1)CCN2S(=O)(=O)c1ccccc1`, for which the molecule was called inactive.

Regarding `COc1ccccc1NC(=O)COC(=O)c1c(NC(C)=O)sc(C)c1C`, the result was inactive.

Take `CCOc1ccc(-n2c(SC)nc3c(c2=O)SCC3)cc1`: the call was inactive.

For the molecule `CC(C)Oc1ccc(CNCC2(O)CCOC(C)(C)C2)cc1` (configuration not stated), the molecule was called inactive.

On to `Cc1sc(NC(=O)CSc2nnnn2C(C)C)c(C#N)c1C`, for which the outcome was inactive.

In the case of `CNc1sc(C(=O)c2cccs2)c(N)c1-c1nc2ccccc2s1`, the call was inactive.

In the case of `COCCNC(=O)CN1C(=O)CSc2ncccc21`, the call was inactive.

On to `CC(=O)OC1OCCOC1NC(=S)Nc1ccc(C)cc1` (configuration not stated), for which the molecule was called inactive.

As to `COc1ccc(OCc2nnc3n2N=C(c2ccc(OC)cc2)CS3)cc1`, the call was inactive.

Take `CCn1c(SCC(=O)c2ccc(F)cc2)nnc1-c1ccoc1C`: the result was inactive.

For the molecule `CCCCOc1ccccc1C1NC(=O)NC(C)=C1C(=O)OCc1ccco1` (configuration not stated), the result was inactive.

Consider `COc1ccc(C(=O)O)cc1S(=O)(=O)N1CCCc2ccccc21`, for which the outcome was inactive.

On to `COC(=O)CSc1nnc(-c2ccccc2OC)n1-c1ccc(C)cc1`, for which the outcome was inactive.

As for `CCOc1cc(C)c(Cl)cc1S(=O)(=O)NCc1ccco1`, the call was inactive.

Regarding `Oc1cc2c(cc1O)[C@@H](c1ccccc1)CNCC2`, the molecule was classed as inactive.

As to `CC1CCc2cc(F)ccc2N1C(=O)CSc1nnc(-c2cccs2)n1C` (configuration not stated), the molecule was classed as inactive.

As to `CCOc1cc(S(=O)(=O)NCc2ccccn2)c(C)cc1C`, the call was inactive.

Consider `O=C(Cn1nnc(-c2ccccc2-n2cnnn2)n1)c1ccccc1`, for which the call was inactive.

Turning to `O=C(CN1C(=O)/C(=C\c2cccs2)SC1=S)Nc1cccc(C(=O)O)c1`, the molecule was called inactive.

Take `C=CCOc1ccc(/C=C2\SC(=S)N(CCC(=O)O)C2=O)cc1`: the call was inactive.

For `CC(=O)O/N=C/c1c(N2CCOCC2)n(C)c2ccccc12`, the outcome was inactive.

As to `CCS(=O)(=O)Nc1ccc(C(=O)CC2(O)C(=O)Nc3ccccc32)cc1` (configuration not stated), the result was inactive.

Consider `COc1ccc(S(=O)(=O)Cc2ccc(C(=O)NC(C)C)o2)cc1`, for which the molecule was called inactive.

For the molecule `CCOC(=O)C1CCCN(C(=O)c2ccc(CS(=O)(=O)c3ccc(Br)cc3)o2)C1` (configuration not stated), the molecule was classed as inactive.

`CCOC(=O)CSc1nnc(CNC(=O)c2cccs2)n1CCc1ccccc1`: the outcome was inactive.

For the molecule `Cc1ccc(SCC2=NNC(=O)C2)cc1`, the outcome was inactive.

For the molecule `COc1ccccc1N(CC(O)CN1C(=O)NC(C)(C)C1=O)S(=O)(=O)c1ccc(C)cc1` (configuration not stated), the molecule was classed as inactive.

For the molecule `Cc1nn(Cc2ccccc2)c(C)c1/C=N/NC(=O)c1ccccc1O`, the result was inactive.

Turning to `CN(C)/C=N/NC(=O)c1ccccc1Cl`, the molecule was classed as inactive.

Consider `Cc1nc2ccc(S(=O)(=O)N(C)CC(=O)N3CCc4ccccc43)cc2s1`, for which the call was inactive.

For the molecule `COC(=O)[C@@]1(Cc2ccc(OC)cc2)[C@H]2c3cc(C(=O)N(C)C)n(C[C@H](O)CO)c3C[C@H]2CN1C(=O)c1ccccc1`, the molecule was classed as inactive.

Values taken from PubChem BioAssay AID1117361 (Southern Research Institute, 2015).
